Results: PubChem BioAssay AID1159580 (chemical genetic matrix, 2015)
Values joined by “and” are separate entries in the source; they are usually repeats but may differ in a detail not shown here. Equal entries are not always repeated. Among all 5,500 compounds or so, about 2,000 (36%) were called active. Inconclusive results (about 18%) are left out. Some of the results follow. A number with no mark means an inactive call. Rule as the data show it: active = normalized growth mostly below about 0.91 (no sharp cut-off); inconclusive = no clear call, values can overlap the other calls; inactive = mostly above about 0.92.

Experiment: chemical genetic growth profiling, strain panel (AID 1159580);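 also: tested at 20 µM; growth read once vehicle control cultures reached saturation at 30 °C; 1 = growth at the plate median or of vehicle wells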
Details: S. cerevisiae deletion strains, growth OD

COc1ccc(-c2c(O)c3c(OC)c4c(cc3oc2=O)OC(C)(C)C=C4)cc1
normalized growth (locus YAL013W, strain DEP1, stronger effect = lower value): 0.959 | normalized growth (locus YAL021C, strain ccr4, stronger effect = lower value): 0.938 | normalized growth (locus YAL026C, strain drs2, stronger effect = lower value): 0.952 | normalized growth (locus YAL030W, strain snc1, stronger effect = lower value): 0.951 | normalized growth (locus YBL061C, strain skt5, stronger effect = lower value): 0.942 | normalized growth (locus YBR009C, strain hhf1, stronger effect = lower value): 0.953 | normalized growth (locus YBR021W, strain FUR4, stronger effect = lower value): 0.946 | normalized growth (locus YBR023C, strain chs3, stronger effect = lower value): 0.947 | normalized growth (locus YBR171W, strain sec66, stronger effect = lower value): 0.919 | normalized growth (locus YBR229C, strain ROT2, stronger effect = lower value): 0.951 | normalized growth (locus YBR231C, strain swc5, stronger effect = lower value): 0.954 | normalized growth (locus YBR279W, strain paf1, stronger effect = lower value): 0.972 | normalized growth (locus YCL011C, strain gbp2, stronger effect = lower value): 0.957 | normalized growth (locus YCL016C, strain dcc1, stronger effect = lower value): 0.955 | normalized growth (locus YCL029C, strain bik1, stronger effect = lower value): 0.937 | normalized growth (locus YCL061C, strain MRC1, stronger effect = lower value): 0.945 | normalized growth (locus YCL069W, strain vba3, stronger effect = lower value): 0.955 | normalized growth (locus YCR088W, strain abp1, stronger effect = lower value): 0.947 | normalized growth (locus YDL005C, strain med2, stronger effect = lower value): 0.966 | normalized growth (locus YDL035C, strain GPR1, stronger effect = lower value): 1 | normalized growth (locus YDL040C, strain nat1, stronger effect = lower value): 0.95 | normalized growth (locus YDL074C, strain BRE1, stronger effect = lower value): 0.967 | normalized growth (locus YDL101C, strain DUN1, stronger effect = lower value): 0.962 | normalized growth (locus YDL185W, strain tfp1, stronger effect = lower value): 0.944 | normalized growth (locus YDL192W, strain arf1, stronger effect = lower value): 0.959 | normalized growth (locus YDR001C, strain nth1, stronger effect = lower value): 0.948 | normalized growth (locus YDR069C, strain doa4, stronger effect = lower value): 0.992 | normalized growth (locus YDR101C, strain arx1, stronger effect = lower value): 0.961 | normalized growth (locus YDR137W, strain rgp1, stronger effect = lower value): 0.845 (active) | normalized growth (locus YDR150W, strain NUM1, stronger effect = lower value): 0.936 | normalized growth (locus YDR159W, strain sac3, stronger effect = lower value): 1.01 | normalized growth (locus YDR162C, strain NBP2, stronger effect = lower value): 0.962 | normalized growth (locus YDR195W, strain ref2): 0.981 | normalized growth (locus YDR297W, strain sur2, stronger effect = lower value): 1.02 | normalized growth (locus YDR318W, strain mcm21, stronger effect = lower value): 0.936 | normalized growth (locus YDR334W, strain swr1, stronger effect = lower value): 0.955 | normalized growth (locus YDR335W, strain msn5, stronger effect = lower value): 0.971 | normalized growth (locus YDR388W, stronger effect = lower value): 0.924 (active) | normalized growth (locus YDR392W, strain spt3, stronger effect = lower value): 0.725 (active) | normalized growth (locus YDR502C, strain sam2, stronger effect = lower value): 0.891 (active) | normalized growth (locus YEL003W, strain gim4, stronger effect = lower value): 0.958 | normalized growth (locus YEL037C, strain rad23, stronger effect = lower value): 0.962 | normalized growth (locus YEL061C, strain CIN8 (second series), stronger effect = lower value): 0.957 | normalized growth (locus YER015W, strain faa2, stronger effect = lower value): 0.975 | normalized growth (locus YER016W, strain bim1, stronger effect = lower value): 0.951 | normalized growth (locus YER110C, stronger effect = lower value): 0.949 | normalized growth (locus YER111C, strain swi4, stronger effect = lower value): 0.969 | normalized growth (locus YER155C, strain BEM2 (second series), stronger effect = lower value): 0.963 | normalized growth (locus YER155C, strain BEM2, stronger effect = lower value): 0.956 | normalized growth (locus YER167W, strain BCK2, stronger effect = lower value): 0.954 | normalized growth (locus YFR010W, strain ubp6, stronger effect = lower value): 0.967 | normalized growth (locus YGL078C, strain dbp3, stronger effect = lower value): 0.99 | normalized growth (locus YGL086W, strain mad1, stronger effect = lower value): 0.949 | normalized growth (locus YGL167C, strain pmr1, stronger effect = lower value): 0.92 | normalized growth (locus YGL173C, strain kem1, stronger effect = lower value): 0.958 | normalized growth (locus YGL227W, strain vid30, stronger effect = lower value): 0.953 | normalized growth (locus YGL240W, strain doc1, stronger effect = lower value): 0.989 | normalized growth (locus YGL248W, strain PDE1, stronger effect = lower value): 0.979 | normalized growth (locus YGL253W, strain hxk2, stronger effect = lower value): 0.949 | normalized growth (locus YGR078C, strain PAC10, stronger effect = lower value): 0.984 | normalized growth (locus YGR135W, strain pre9, stronger effect = lower value): 0.931 | normalized growth (locus YGR252W, strain gcn5, stronger effect = lower value): 0.96 | normalized growth (locus YHR013C, strain ard1, stronger effect = lower value): 0.959 | normalized growth (locus YHR027C, strain rpn1, stronger effect = lower value): 0.973 | normalized growth (locus YHR030C, strain SLT2, stronger effect = lower value): 0.956 and 1 | normalized growth (locus YHR079C, strain IRE1 (second series), stronger effect = lower value): 0.953 | normalized growth (locus YHR079C, strain IRE1, stronger effect = lower value): 0.992 | normalized growth (locus YHR094C, strain hxt1, stronger effect = lower value): 0.939 | normalized growth (locus YHR129C, strain ARP1, stronger effect = lower value): 0.972 | normalized growth (locus YHR142W, strain chs7, stronger effect = lower value): 0.925 | normalized growth (locus YHR200W, strain rpn10, stronger effect = lower value): 0.946 | normalized growth (locus YIL066C, strain RNR3, stronger effect = lower value): 0.957 | normalized growth (locus YIL073C, strain SPO22, stronger effect = lower value): 0.919 | normalized growth (locus YIL125W, strain kgd1, stronger effect = lower value): 0.978 | normalized growth (locus YIR030C, strain dcg1, stronger effect = lower value): 0.958 | normalized growth (locus YJL092W, strain hpr5, stronger effect = lower value): 0.946 | normalized growth (locus YJL095W, strain BCK1 (second series), stronger effect = lower value): 0.954 | normalized growth (locus YJL095W, strain BCK1, stronger effect = lower value): 0.944 and 0.971 | normalized growth (locus YJL115W, strain asf1, stronger effect = lower value): 0.962 | normalized growth (locus YJL129C, strain trk1, stronger effect = lower value): 0.789 (active) | normalized growth (locus YJL134W, strain LCB3, stronger effect = lower value): 0.942 | normalized growth (locus YJL154C, strain vps35, stronger effect = lower value): 0.958 | normalized growth (locus YJL164C, strain tpk1, stronger effect = lower value): 0.967 | normalized growth (locus YJL166W, strain qcr8, stronger effect = lower value): 0.966 | normalized growth (locus YJL168C, strain set2, stronger effect = lower value): 0.93 (active) | normalized growth (locus YJL187C, strain SWE1 (second series), stronger effect = lower value): 0.943
